The list is not random: actives were taken first. Their share in the collection is about 5.5%.
Giardia killer – Giardia lamblia killing; Giardia lamblia trophozoite viability; activity change, % at 7.66 µM, hits read low; 340,000 tested, 0.15% active; in the data active means activity change below about -80%; inconclusive means between about -30% and that limit;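 further: parasites exposed to compound for two days anaerobically before the ATP read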
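Giardia trophozoites, 100 cells per well, were exposed to compounds for 48 hrs at 37 deg C under anaerobic conditions; viability was then read as ATP content by bioluminescence after 15-30 min at room temperature.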
FBPA coupling cs – coupling enzyme interference in Giardia aldolase counter-screen | coupling enzyme system counterscreen, AmpLite Red fluorescence | activity change, negative = inhibition, % at 58.2 µM, hits read low | 290,000 tested, 0.67% active | AID 2472; in the data active means activity change below about -30%
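Activity here indicates interference with the coupling reaction, not aldolase inhibition. Compounds at 57.5 uM final met coupling enzymes for 10 min at RT; substrate and AmpLite Red detection followed, with a 525/598 nm fluorescence read after 20 min.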
Sfp PPTase inh – blocks B. subtilis Sfp PPTase activity | 310,000 tested, 3.5% active | Potency, µM, without a hit: largest response in the series, negative = inhibition, actives largely listed as inhibitors | Biochemical Sfp PPTase activity, qHTS;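 further: the enzyme is Sfp with the accession as filed and its product quenches rhodamine fluorescence; potency means the concentration at half of the fitted maximal effect; 0% = enzyme reaction without inhibitor and -100% = no enzyme wells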
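Sfp 15 nM + cpd, 15 min RT; start w/ rhodamine-CoA 5 uM, BHQ-2-YbbR 12.5 uM (final); 50 mM Hepes pH 7.6, 10 mM MgCl2, 0.01% NP-40, 0.01% BSA; read 525/598 nm at 0 and 30 min.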
ELG1 DNA repair – blocks ELG1-dependent DNA repair in HEK293T cells. HEK293T ELG1-luciferase reporter, luminescence, 16 h; DNA damage induced by 5-fluorouridine. Potency, µM (top dose mostly 46.1 µM), for the others: top-dose activity change, negative = inhibition, usual class: inhibitors. 330,000 tested, 2.3% active. AID 504467; further: potency means the concentration at half of the fitted maximal effect; nearly all actives have a fitted effect of over 55% in size
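Overnight (16 hr) co-exposure of 2,000 cells/well to 5-fluorouridine and compound at 37 °C preceded detection. Luciferase was quantified via ONE-Glo luminescence; loss of signal denotes inhibition.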
Numbers without * were called inactive; ? = inconclusive; / = not tested or not shown; ! = repeats disagree. Unless noted, the call rests on the fitted dose curve; in most records, active means well fitted curve in the direction sought with a large enough effect; inconclusive means small, poorly fitted or top-dose-only effect, or another doubt; inactive means no such curve, though single readings can be large; an effect the other way counts as inactive or inconclusive. Unless noted, on the % scale 0 is the no-effect control and ±100 the full control effect.

SMILES | Giardia killer | FBPA coupling cs | Sfp PPTase inh | ELG1 DNA repair
C=CCOCC(O)Cn1c(N2CCCC2)nc2c1c(=O)[nH]c(=O)n2C (stereo not given) | -2 | 5 | 9% | 16%
COC(=O)c1ccc2c(c1)C(C)(C)C(/C=C/c1ccc(OC)c(OC)c1OC)=[N+]2C | 0 | / | 18µM* | ?
Cc1c(N2C(=O)/C(=C\c3ccccc3O)SC2=S)c(=O)n(-c2ccccc2)n1C | 26 | -3 | 13µM* | ?
CC(C)CNC(=S)N(CCCN(C)C)Cc1cc2cc3c(cc2[nH]c1=O)OCCO3 | -11 | 1 | 12% | -24%
CCC(C)N(C(=O)Cn1nnc(-c2ccc(Cl)cc2)n1)C1CCS(=O)(=O)C1 (stereo not given) | -14 | / | / | 16%
Nn1c(Cc2ccc(Br)cc2)n[nH]c1=S | -4 | -1 | 35µM* | -1%
COCCNC(=S)NN=C1CCCCC1 | 2 | 2 | 40µM* | 0%
C=CC1=C(C)/C(=C/c2[nH]c(Cc3[nH]c(/C=C4\NC(=O)C(C)=C4C=C)c(C)c3CCC(=O)O)c(CCC(=O)O)c2C)NC1=O | / | -16 | 40µM* | /
O=C(O)c1ccc(N2CCCCC2)cc1 | -11 | 6 | -1% | 8%
S=C(Nc1ccc(Cl)cc1)Nc1cccc2cnccc12 | 12 | -48* | ? | ?
COc1ccc2c(c1O)Cc1ccccc1C2=O | 17 | -3 | 45µM* | ?
C=CC(=O)N1CCCC(Nc2nc(Nc3ccc(N(C)C(=O)CC)cc3C)nc3nc[nH]c23)C1 (stereo not given) | -3 | / | / | -6%
CCNCc1cc(Cl)c(OCc2ccccc2)c(OCC)c1 | -11 | 1 | -9% | ?
CN1C(=O)C2(C(C#N)=C(N)N(c3cc(Cl)cc(Cl)c3)C3=C2C(=O)CCC3)c2ccccc21 (stereo not given) | 11 | 2 | 12% | 10µM*
CCOc1ccc(-c2c(C(=O)N/N=C/c3ccc(Cl)cc3)nnn2-c2nonc2N)cc1 | -18 | / | 14% | 0%
Cc1csc(N(C(=O)c2cccc(S(=O)(=O)N(C)C)c2)c2ccccc2)n1 | 21 | 1 | -7% | 15µM*
COCCNC(=O)C1(C(F)(F)F)C/C(=C\CCO)CCCO1 (stereo not given) | -14 | 1 | 21% | /
COc1cc(OC)cc(-c2cc3nc4c(c(N5CCN(c6ncccn6)CC5)n3n2)CCCC4)c1 | -1 | -5 | -26% | 15µM*
O=C(Oc1ccc(-c2cnc3ccccc3n2)cc1)c1cc([N+](=O)[O-])ccc1Cl | -6 | 1 | -14% | ?
NS(=O)(=O)c1ccc(NC(=O)CSc2ccccn2)cc1 | -1 | -1 | 79µM* | 5%
COc1cc(-c2nc(-c3cccnc3)no2)cc(OC)c1OC | -11 | 0 | -4% | 23µM*
CCOC(=O)c1cnc(-n2cc(C)cn2)nc1NCc1ccc2c(c1)OCO2 | 6 | 0 | 79µM* | ?
CCN(CC)S(=O)(=O)c1cccc(NC(=O)CNc2cccc(S(=O)(=O)N3CCCC3)c2)c1 | 5 | 0 | 4% | 0.33µM*
CCNc1ccc(Br)cc(C(=O)/C=C/c2c(Cl)cccc2Cl)c1=O | 4 | -18 | 16µM* | ?
COc1ccc(CN2CCN(CC3CC3)CC2CCO)c(C)c1C (stereo not given) | 27 | -3 | 2% | 14%
SMILES | Giardia killer | FBPA coupling cs | Sfp PPTase inh | ELG1 DNA repair
O=C(O)c1cc2nc(-c3cccs3)cc(C(F)(F)F)n2n1 | -16 | -2 | 3% | -1%
Cc1ccc(C(=O)CSC2=C(C#N)C(c3ccco3)C3=C(CCCC3=O)N2)cc1 (stereo not given) | 13 | 1 | -23% | 6.5µM*
CC(=O)Nc1ccc(NS(=O)(=O)c2ccccc2)c2ccccc12 | 10 | -1 | -7% | 8%
O=c1[nH]c(/C=C\c2ccc(O)c(O)c2)nc(O)c1[N+](=O)[O-] | -16 | -5 | 45µM* | -2%
Cc1noc(C)c1C(=O)N1CCC2(CCCN(c3ccccc3)C2)CC1 | / | -2 | 11% | /
CC(C)NC(=O)Nc1ccc2c(c1)C(=O)N([C@H](C)CO)C[C@H](C)[C@@H](CN(C)S(=O)(=O)c1cn(C)cn1)O2 | -2 | / | / | 27%
O=C(NC(=S)N1CCN(c2ccc(F)cc2)CC1)c1cccs1 | -6 | -1 | 2% | -10%
Cc1ccc(CC(C(=O)O)C(C)C(=O)Nc2ccc(F)cc2)cc1 (stereo not given) | ? | 1 | 14% | -4%
Nc1nonc1C(=O)NCCN=Cc1ccccc1O | -4 | 0 | 89µM* | 16%
CCC(NC(C)C)C(O)c1ccc(O)c(O)c1 (stereo not given) | 8 | -53* | ? | 10%
Cc1ccc(-n2ncc3c(=O)n(CC(=O)N4CCN(C(=O)c5ccco5)CC4)cnc32)cc1 | -7 | / | / | -4%
